From PubChem BioAssay (NCATS) come the findings set out here.

Where “and” joins values, the source holds several entries; their conditions need not be identical. Equal entries are not always repeated. Values without a mark were called inactive. Records with an inconclusive call do not appear. Where a structure was tested more than once in an assay, its records may differ in their call. Calls of active or inactive are those of the source. Unless noted, calls follow the shape of the dose curve; as a rule, active = well fitted curve in the direction sought with a large enough effect; inconclusive = small, poorly fitted or top-dose-only effect, or another doubt; inactive = no such curve, though single readings can be large; an effect the other way counts as inactive or inconclusive.

For assay [1], the system named is Tov-21-G. The experiment in a line: Primary qHTS to identify gynecologic anti-cancer compounds using libraries of approved drugs and bioactive compounds (AID 1345084). Also: % is scaled to controls: 0 for no effect and ±100 for the full control effect; nearly all actives have a fitted effect of over 55% in size. The note with it: Gynecologic cancer cell panel viability, ATPlite luminescence, 48 h; series mostly up to 57.5 µM. Summed up:
(§1)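 Cytotoxicity screen measuring ATP content by luciferase luminescence. Each compound is applied at five concentrations for 48 h at 37 C with 5% CO2.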

Assay [2] relates to Tov112D. The description is as above. The note with it: Gynecologic cancer cell panel viability, ATPlite luminescence, 48 h; series mostly up to 57.5 µM. In outline: as §1
The nature of assay [3]: Drug repurposing screens with cells derived from glioblastoma tumor samples (AID 1345199). Also: nearly all actives have a fitted effect of over 40% in size. Also: potency is read from the fitted curve at half-maximal effect. As to activity, negative = cell killing: % is scaled to controls: 0 for no effect and ±100 for the full control effect. Particulars: GBM patient neurospheres viability, ATP luminescence, 48 h. Summed up:
(§2)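 Primary testing used CD133+ neurospheres from four GBM patients, seven concentrations, 48 h exposure and ATP-based viability; confirmation added three slower-growing patient lines.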

Assay [4] concerns astro. The assay is described as above. Particulars: viability, ATP luminescence, 48 h; series mostly up to 45.9 µM. Summed up: as §2
Assay [5] addresses Nuclear receptor subfamily 1 group I member 2 (Rattus norvegicus) (UniProt Q9R1A7). The experiment in a line: qHTS assay for small molecule activators of the rat pregnane X receptor (rPXR) signaling pathway (AID 651751; call rule not given here; also: 0% is about no effect). The note with it: rPXR reporter cells, luciferase (One-Glo), 24 h. A general note: In qHTS, concentration-response curves come from the screen itself.
The nature of assay [6]: qHTS assay for small molecule activators of the human pregnane X receptor (PXR) signaling pathway (AID 720659; call rule not given here; also: 0% is about no effect).
Where [7] appears, read: at 45.9 µM (top of the series), tumour line B.
Where [8] appears, read: at 45.9 µM (top of the series), tumour line D.
[9] abbreviates: at 46.1 µM (top of the series), tumour line C.
[10] abbreviates: at 21.2 µM (top of the series), tumour line B.
The mark [11] stands for this setting: at 46 µM (top of the series), tumour line A.

Chain of Nuclear receptor subfamily 1 group I member 2 (Rattus norvegicus) (Q9R1A7 whole entry, looked up): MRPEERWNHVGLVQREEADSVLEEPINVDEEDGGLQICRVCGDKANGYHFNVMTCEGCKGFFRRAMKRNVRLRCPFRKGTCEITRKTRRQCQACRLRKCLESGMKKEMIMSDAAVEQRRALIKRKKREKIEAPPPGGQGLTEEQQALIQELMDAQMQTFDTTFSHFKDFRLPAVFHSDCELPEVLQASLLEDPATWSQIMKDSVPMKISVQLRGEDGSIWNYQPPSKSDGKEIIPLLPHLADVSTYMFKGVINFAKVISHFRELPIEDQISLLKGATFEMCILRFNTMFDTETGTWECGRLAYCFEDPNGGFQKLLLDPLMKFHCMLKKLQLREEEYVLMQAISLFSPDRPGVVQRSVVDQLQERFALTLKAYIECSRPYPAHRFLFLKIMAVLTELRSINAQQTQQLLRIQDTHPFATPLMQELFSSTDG

Turning to `CC(N)C12CC3CC(CC(C3)C1)C2` (centres undefined), the Potency entry in assay [1], in assay [2] and in assay [4] was “inactive” in each case. Further, the activity, negative = cell killing in assay [3] (setting [7]) was -2.45%; in assay [3] (setting [8]), -5.43%; in assay [3] (setting [9]), 5.06%.
For the compound `CC(C)(Sc1cc(C(C)(C)C)c(O)c(C(C)(C)C)c1)Sc1cc(C(C)(C)C)c(O)c(C(C)(C)C)c1`, the Potency result in assay [1], in assay [2] and in assay [4] was “inactive” each time. In addition, the activity, negative = cell killing in assay [3] (at 20 µM (top of the series), tumour line C) was -9.49%; in assay [3] (setting [10]) it was -22%. Further, in assay [3] (tumour line A), the Potency was 4.47 µM (active).
With `CCn1cc(C(=O)O)c(=O)c2cc(F)c(N3CCN(C)CC3)cc21`, the Potency entry in assay [1], in assay [2] and in assay [4] was “inactive” in each case. In addition, the values for the activity, negative = cell killing in assay [3] (setting [7]), in assay [3] (setting [8]) and in assay [3] (setting [9]) were -12.6%, -0.981% and -19.8%, respectively.
Consider `O=P(O)(O)C(O)(Cc1cccnc1)P(=O)(O)O`, for which the Potency result in assay [1], in assay [2] and in assay [4] was “inactive” in each case. Besides, the results for the activity, negative = cell killing in assay [3] (setting [7]), in assay [3] (setting [8]) and in assay [3] (setting [9]) were -9.54%, -7.26% and 2.44%, respectively.
`Cc1ccnc2c1NC(=O)c1cccnc1N2C1CC1`: the Potency entry in assay [1], in assay [2] and in assay [4] was “inactive” throughout. The activity, negative = cell killing in assay [3] (setting [7]) was -8.19%; in assay [3] (setting [8]), 4.3%; in assay [3] (setting [11]), -21.5%; in assay [3] (setting [9]), -3.33%. Besides, the max response in assay [5] was -6.61%. Further, the compound was classed as inactive in assay [6].
For `Cc1ncc([N+](=O)[O-])n1CCO`, the Potency entry in assay [1], in assay [2] and in assay [4] was “inactive” each time. Further, the activity, negative = cell killing was -7.77% in assay [3] (setting [7]), 10.9% in assay [3] (setting [8]), -19.2% in assay [3] (setting [11]) and 12.6% in assay [3] (setting [9]). The max response in assay [5] was 6.53%. The compound was classed as inactive in assay [6].
As for `CNNCc1ccc(C(=O)NC(C)C)cc1`, the Potency result in assay [1], in assay [2] and in assay [4] was “inactive” in each case. The activity, negative = cell killing in assay [3] (setting [7]) was -4.85%; in assay [3] (setting [8]), -17.7%; in assay [3] (setting [9]), -14.6%.
As for `CC1=NN(c2ccccc2)C(=O)C1`, the Potency entry in assay [1], in assay [2] and in assay [4] was “inactive” each time. In addition, the activity, negative = cell killing was -3.42% in assay [3] (setting [7]), -8.39% in assay [3] (setting [8]), -29.7% in assay [3] (setting [11]) and -6.42% in assay [3] (setting [9]). For the same compound, the max response in assay [5] was 3.89% and 0.779%.
Take `NC(N)=NC(N)=NCCc1ccccc1`: the Potency result in assay [1] and in assay [2] was “inactive” each time. Moreover, the activity, negative = cell killing in assay [3] (setting [10]) is -24.6%; in assay [3] (at 21.3 µM (top of the series), tumour line A) it was -28.1%; in assay [3] (setting [7]), -14.4%. The Potency in assay [3] (tumour line D) is 25.1 µM (active). Moreover, in assay [6], the result was inactive.
For `CCCOc1ccc(C(=O)OCCN(CC)CC)cc1N`, the Potency result in assay [1], in assay [2] and in assay [4] was “inactive” each time. Further, in assay [3] (setting [9]), the activity, negative = cell killing is -16.2%. In addition, the Potency in assay [3] (tumour line A) is 14.1 µM (active).
As for `O=C(O)c1cccnc1`, the Potency result in assay [1], in assay [2] and in assay [4] was “inactive” in each case. In addition, the activity, negative = cell killing is -10% in assay [3] (setting [7]), -8.9% in assay [3] (setting [8]) and -28.3% in assay [3] (setting [9]).
